{"source": "PubChem BioAssay (EPA / NIEHS)", "note": "“And” between values parts separate entries of the source, which are not always exact repeats. Equal values may be shown once. The source made the active and inactive calls. The calls were made as follows: active = hit-call score of the fitted dose curve at least 0.9, where 1 is the maximum; inactive = score below 0.9."}
{"test": "CCTE_Shafer_MEA_dev_network_spike_duration_std: CCTE's Neural Network Formation Assay for Standard Deviation of Network Spike Duration, Shafer Lab (AID 2284052);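 also: hits are decreases in network spike duration SD versus DMSO vehicle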", "method": "CCTE_Shafer_MEA_dev assay is conducted using Axion Biosystems 48 well microelectrode array (MEA) plates and Maestro recording system. Each well of the MEA plate contains a grid of 16 microelectrodes embedded in the culture surface. Electrically active cells, such as neurons, can be cultured over the electrodes, and electrical activity in these cells can be recorded extracellularly. The spontaneous firing of neurons is captured from each electrode on a microsecond timescale providing both temporally and spatially precise data. […] The CCTE_Shafer_MEA_dev assay uses primary cultures of rat cortical neurons. Recordings are made on days post-plating 5, 7, 9 and 12. As these cultures mature over time, neural networks develop functional activity and form cohesive networks in which electrical activity can be highly coordinated. CCTE_Shafer_MEA_dev_network_spike_duration_std is 1 of 19 assay components of the CCTE_Shafer_MEA_dev assay. It measures the standard deviation of the duration of network spikes (temporally-clustered groups of action potential firing across multiple electrodes) during a recording in a microelectrode array (MEA) using Axion Biosystems Maestro 768 channel amplifier with the AxIS adaptive spike detector. To collapse across multiple recordings made on days post-plating 5, 7, 9 and 12, the trapezoidal area-under-the-curve of the component is calculated.Data from the assay component CCTE_Shafer_MEA_dev_network_spike_duration_std was analyzed into 1 assay endpoint. This assay endpoint, CCTE_Shafer_MEA_dev_network_spike_duration_std, was analyzed in the negative analysis fitting direction relative to DMSO as the negative control and baseline of activity. Using a type of functional reporter, gain or loss-of-signal activity can be used to understand electrical activity.\nOn the day prior to culture, each well was coated thoroughly with 150 uL of 0.05% polyethyleneimine (PEI, Sigma Cat P3143) in 50 mM HEPES (Sigma Cat H7523) at a pH of 8. The plate was incubated at 37C for one hour. PEI was rinsed out with 500 uL of sterile water three times. Plates were stored at 4C until the day of culture. This culture was plated at a seeding density of 1.5 x 10^5 cells/well on a 48-well MEA plate, prepared as described above. Cells were administered via a 25 uL media/laminin ([…]; Sigma Cat L2020-1MG) drop directly onto the microelectrode array, as adding the cells with the laminin results in better attachment than pre-coating with laminin. After 2 hours, an additional 475 uL of cortical media was added and the cells returned to the incubator. Exposure starts at day 0 of plating and is continued over twelve days of network development until the experiment is terminated. Cells are fed with fresh medium on DIV 5 and 9, following the recordings on those days. The entire volume of media in the well is exchanged and any vehicle or compound treatment is renewed. Complete details are found in OP-NHEERL/ISTD/SBB/TJS/2015-03-r0 (available on request, email shafer.tim@epa.gov). Measurement of the electrical activity is non-invasive, and recordings can be made from the same plate over multiple different days of the culture. In cortical neurons, this allows for the measurement of extracellular action potentials over the period during which networks form in the MEA plate."}
{"smiles": "[Cl-].[Cl-].[Hg+2]", "AC50": "382 nM (active)"}
{"smiles": "CCNS(=O)(=O)C(F)(F)C(F)(F)C(F)(F)C(F)(F)C(F)(F)C(F)(F)C(F)(F)C(F)(F)F", "outcome": "inactive"}
{"smiles": "C1=Cc2cccc3cccc1c23", "outcome": "inactive"}
{"smiles": "O=P(OCCCl)(OCCCl)OCCCl", "outcome": "inactive"}
{"smiles": "ClC1=C(Cl)[C@]2(Cl)[C@H]3[C@H]([C@@H]4C=C[C@H]3C4)[C@@]1(Cl)C2(Cl)Cl", "outcome": "inactive"}
{"smiles": "CNC(=O)Oc1cccc2c1OC(C)(C)C2", "outcome": "inactive"}
{"smiles": "Clc1ccc(C(c2ccc(Cl)cc2)C(Cl)(Cl)Cl)cc1", "AC50": "1.98 µM (active) and 8.91 µM (active)"}
{"smiles": "CCCCOC(=O)c1ccccc1C(=O)OCc1ccccc1", "outcome": "inactive"}
{"smiles": "CC(C)(O)c1cnn2c(-c3ccc(F)c(-c4c(F)cccc4C#N)c3)cnc2n1", "outcome": "inactive"}
{"smiles": "Nc1cc(Cl)cc(C(=O)O)c1Cl", "outcome": "inactive"}
{"smiles": "ClC1=C(Cl)C2(Cl)C3C(Cl)C=CC3C1(Cl)C2(Cl)Cl", "note": "(stereo not given)", "AC50": "744 nM (active)"}
{"smiles": "[O-][Cl+]O", "outcome": "inactive"}
{"smiles": "COC(=O)Nc1nc2ccccc2[nH]1", "outcome": "inactive"}
{"smiles": "Clc1ccc(C(c2ccc(Cl)cc2)C(Cl)Cl)cc1", "AC50": "3210 nM (active)"}
{"smiles": "CC(C)(C)C(O)(CCc1ccc(Cl)cc1)Cn1cncn1", "note": "(stereo not given)", "outcome": "inactive"}
{"smiles": "CN(C)[C@@H]1C(=O)C(C(N)=O)=C(O)[C@@]2(O)C(=O)C3=C(O)c4c(O)cccc4[C@@](C)(O)[C@H]3C[C@@H]12", "outcome": "inactive"}
{"smiles": "CCC[CH2][Sn]([Cl])([CH2]CCC)[CH2]CCC", "AC50": "13.8 nM (active)"}
{"smiles": "CC(C)COC(=O)c1ccccc1C(=O)OCC(C)C", "outcome": "inactive"}
{"smiles": "OCCOCCO", "outcome": "inactive"}
{"smiles": "COP(=S)(OC)SCN1C(=O)c2ccccc2C1=O", "outcome": "inactive"}
